{"source": "the supplement of paper PMC6953052", "note": "± gives the standard deviation of the averaged measurements. In all, about 1,700 compounds were measured (“fraction of GFP-LC3-positive cells (≥5 vesicles/cell)”: median about 0.43, highest 2% from about 0.81 on). Many of the other results were omitted from the sample, so the highest values are more common in it than they were."}
{"tested_on": "CbCln3 Δex7/8/Δex7/8 GFP-LC3 cerebellar neuronal cells", "experiment": "fraction of GFP-LC3-positive cells (≥5 vesicles/cell); higher = more autophagosome accumulation", "summary_of_the_method": "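Values are the duplicate-averaged fraction of cells passing a GFP-LC3 vesicle cutoff, counted per cell in CellProfiler with out-of-focus images excluded. That cutoff is 5 or more vesicles. Wild-type or mutant CbCln3 cerebellar cells stably expressing GFP-LC3 (2 × 10^3/well, 384-well) were given ~50 nL compound in DMSO by pin transfer for 24 h at 33 °C, then fixed in 3.2% PFA and imaged at 10×, three fields per well.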"}
{"smiles": "CCCCCCCCCCCCCCC[C@@H](O)[C@H](CO)NC(=O)CCCCCCC", "note": "[C8 Dihydroceramide]", "fraction of GFP-LC3-positive cells": 0.428}
{"smiles": "CCCCCCCCCCCCCCC[C@@H](O)[C@H](CO)NC(=O)CCCCCCC", "fraction of GFP-LC3-positive cells": 0.494}
{"smiles": "CN(CCc1ccc(Cl)c(Cl)c1)CC(O)COc1ccc(NS(C)(=O)=O)cc1", "note": "(stereo unspecified)", "fraction of GFP-LC3-positive cells": 0.503}
{"smiles": "CC(=N)NCc1cccc(CN)c1", "fraction of GFP-LC3-positive cells": 0.371}
{"smiles": "Cc1c(N(C)CS(=O)(=O)[O-])c(=O)n(-c2ccccc2)n1C.[Na+]", "note": "[Dipyrone]", "fraction of GFP-LC3-positive cells": 0.447}
{"smiles": "O=c1c(O)c(-c2ccc(O)cc2)oc2cc(O)cc(O)c12", "note": "[Kaempferol]", "fraction of GFP-LC3-positive cells": 0.294}
{"smiles": "O=C1CCc2c(ccc3ccccc23)O1", "note": "[Splitomycin]", "fraction of GFP-LC3-positive cells": 0.354}
{"smiles": "O=C1C=CC(=O)c2c1ccc1c2ccc2ccccc21", "note": "[Chrysene-1,4-quinone]", "fraction of GFP-LC3-positive cells": 0.883}
{"smiles": "N=C(N)NS(=O)(=O)c1ccc(N)cc1", "note": "[Sulfaguanidine]", "fraction of GFP-LC3-positive cells": 0.43}
{"smiles": "CN(C)CC/C=C1\\c2ccccc2COc2ccccc21.Cl", "note": "[Doxepin hydrochloride]", "fraction of GFP-LC3-positive cells": 0.567}
{"smiles": "CCCc1c(OCCCCc2nnn[nH]2)ccc(C(C)=O)c1O", "fraction of GFP-LC3-positive cells": "0.398 ± 0.011"}
{"smiles": "Cc1c(N)c(=O)n(-c2ccccc2)n1C", "note": "[Ampyrone]", "fraction of GFP-LC3-positive cells": 0.49}
{"smiles": "CO[C@@H]1[C@H](N(C)C(=O)c2ccccc2)C[C@H]2O[C@]1(C)n1c3ccccc3c3c4c(c5c6ccccc6n2c5c31)C(=O)NC4", "fraction of GFP-LC3-positive cells": 0.636}
{"smiles": "O=P(O)(O)C(O)c1ccc2ccccc2c1", "note": "(stereo unspecified)", "fraction of GFP-LC3-positive cells": 0.425}
{"smiles": "CN(C)CC/C=C1\\c2ccccc2CSc2ccccc21.Cl", "note": "[Dosulepin hydrochloride]", "fraction of GFP-LC3-positive cells": 0.637}
{"smiles": "CN(C)CCn1nnnc1SCC1=C(C(=O)O)N2C(=O)[C@@H](NC(=O)Cc3csc(N)n3)[C@H]2SC1.Cl", "note": "[Cefotiam hydrochloride]", "fraction of GFP-LC3-positive cells": 0.488}
{"smiles": "CCCCC/C=C\\C[C@@H](O)/C=C/C=C/C=C/[C@@H](O)CCCC(=O)O", "note": "[5(S),12(R)-DiHETE all trans]", "fraction of GFP-LC3-positive cells": 0.354}
{"smiles": "Nc1cc(N2CCCCC2)nc(N)[n+]1OS(=O)(=O)[O-]", "fraction of GFP-LC3-positive cells": 0.38}
{"smiles": "CCCC(=O)Nc1ccc(OCC(O)CNC(C)C)c(C(C)=O)c1.Cl", "note": "(stereo unspecified) [Acebutolol hydrochloride]", "fraction of GFP-LC3-positive cells": 0.518}
{"smiles": "CN(C(=O)CN(CCO)CC(=O)N(C)C(C)(C)Cc1ccccc1)C(C)(C)Cc1ccccc1", "note": "[Oxethazaine]", "fraction of GFP-LC3-positive cells": 0.384}
{"smiles": "CCCCC[C@H](O)/C=C/[C@H]1[C@H](O)CC(=O)[C@@H]1CCCCCCC(=O)O", "fraction of GFP-LC3-positive cells": 0.346}
{"smiles": "CCCCC[C@H](O)/C=C/[C@H]1[C@H](O)CC(=O)[C@@H]1CCCCCCC(=O)O", "note": "[Prostaglandin E1]", "fraction of GFP-LC3-positive cells": 0.349}
{"smiles": "O=c1[nH]c2cc(C(F)(F)F)ccc2n1-c1cc(C(F)(F)F)ccc1O", "fraction of GFP-LC3-positive cells": 0.292}
{"smiles": "C[n+]1ccccc1/C=N/O.[Cl-]", "note": "[Pralidoxime chloride]", "fraction of GFP-LC3-positive cells": 0.428}
{"smiles": "Clc1ccc(COC(Cn2ccnc2)c2ccc(Cl)cc2Cl)c(Cl)c1", "note": "(stereo unspecified) [Miconazole]", "fraction of GFP-LC3-positive cells": 0.337}
{"smiles": "CC1(C)S[C@@H]2[C@H](NC(=O)[C@H](N)c3ccccc3)C(=O)N2[C@H]1C(=O)OC1OC(=O)c2ccccc21.Cl", "note": "(stereo partly specified) [Talampicillin hydrochloride]", "fraction of GFP-LC3-positive cells": 0.422}
{"smiles": "CN/C(=N/CCSCc1nc[nH]c1C)NC#N", "note": "[Cimetidine]", "fraction of GFP-LC3-positive cells": 0.473}
{"smiles": "Cn1cnc([N+](=O)[O-])c1Sc1ncnc2[nH]cnc12", "note": "[Azathioprine]", "fraction of GFP-LC3-positive cells": 0.388}
{"smiles": "CCCCC/C=C\\C/C=C\\C/C=C\\C/C=C\\CCCC(=O)O[C@@H](CO)COCCCCCCCCCCCCCCCC", "note": "[1-Hexadecyl-2-arachidonoyl-glycerol]", "fraction of GFP-LC3-positive cells": 0.517}
{"smiles": "CCCCC/C=C\\C/C=C\\C/C=C\\C/C=C\\CCCC(=O)O[C@@H](CO)COCCCCCCCCCCCCCCCC", "fraction of GFP-LC3-positive cells": 0.311}
{"smiles": "CC(C)n1c(/C=C/[C@H](O)C[C@H](O)CC(=O)[O-])c(-c2ccc(F)cc2)c2ccccc21.[Na+]", "note": "[Fluvastatin sodium salt]", "fraction of GFP-LC3-positive cells": 0.123}
{"smiles": "CC(CNC1CCCCC1)OC(=O)c1ccccc1.Cl", "note": "(stereo unspecified) [Hexylcaine hydrochloride]", "fraction of GFP-LC3-positive cells": 0.411}
{"smiles": "O=C1NC(=O)C(c2ccccc2[N+](=O)[O-])=C1Nc1ccc(O)c(Cl)c1", "fraction of GFP-LC3-positive cells": 0.364}
{"smiles": "CN[C@@H]1C(O[C@H]2O[C@H](CO)[C@@H](N)[C@H](O)[C@H]2O)O[C@H]2C[C@@H](N)[C@@H](O[C@H]3[C@H](O)[C@@H](O)[C@H](N)C[C@@H]3N)OC2[C@@H]1O", "note": "(stereo partly specified) [Apramycin]", "fraction of GFP-LC3-positive cells": 0.274}
{"smiles": "CCCCCCCCCC(=O)N[C@@H](CCCN=C(N)N)C(=O)N[C@H](C(=O)N[C@@H](CCCCN)C(=O)N[C@@H](CCCN=C(N)N)C(=O)CCl)C(C)C", "fraction of GFP-LC3-positive cells": 0.536}
{"smiles": "CCCCC/C=C\\C/C=C\\CC1OC1C/C=C\\CCCC(=O)O", "note": "(stereo unspecified)", "fraction of GFP-LC3-positive cells": 0.392}
{"smiles": "CCCCC/C=C\\C/C=C\\CC1OC1C/C=C\\CCCC(=O)O", "note": "(stereo unspecified) [8,9-Epoxyeicosatrienoic acid]", "fraction of GFP-LC3-positive cells": 0.41}
{"smiles": "CCCCCC/C=C/CCCCCCCCC(=O)O", "note": "[10(Z)-Heptadecenoic acid]", "fraction of GFP-LC3-positive cells": 0.419}
{"smiles": "CCCC[C@@H](C=O)NC(=O)OC(C)(C)C", "fraction of GFP-LC3-positive cells": 0.447}
{"smiles": "COc1c2occc2c(OC)c2c(=O)cc(C)oc12", "note": "[Khellin]", "fraction of GFP-LC3-positive cells": 0.508}
{"smiles": "Cl.c1cnc(N2CCN(Cc3ccc4c(c3)OCO4)CC2)nc1", "note": "[Piribedil hydrochloride]", "fraction of GFP-LC3-positive cells": 0.496}
{"smiles": "Clc1ccc(COC(Cn2ccnc2)c2ccc(Cl)cc2Cl)cc1.O=[N+]([O-])O", "note": "(stereo unspecified) [Econazole nitrate]", "fraction of GFP-LC3-positive cells": 0.353}
{"smiles": "COC(=O)C1=C(C)NC(C)=C([N+](=O)[O-])C1c1ccccc1C(F)(F)F", "note": "(stereo unspecified)", "fraction of GFP-LC3-positive cells": 0.449}
{"smiles": "CC(=O)N(CC(C)C(=O)O)c1c(I)cc(I)c(N)c1I", "note": "(stereo unspecified) [Iocetamic acid]", "fraction of GFP-LC3-positive cells": 0.312}
{"smiles": "COc1cc(S(C)=O)ccc1-c1nc2ncccc2[nH]1", "note": "(stereo unspecified) [Sulmazole]", "fraction of GFP-LC3-positive cells": 0.364}
{"smiles": "CN(C)CCCN1c2ccccc2Sc2ccccc21.Cl", "note": "[Promazine hydrochloride]", "fraction of GFP-LC3-positive cells": 0.434}
{"smiles": "C#C[C@]1(O)CC[C@H]2[C@@H]3CCC4=C(CCC(=O)C4)[C@H]3CC[C@@]21C", "note": "[Norethynodrel]", "fraction of GFP-LC3-positive cells": 0.389}
{"smiles": "COc1ccc2cc([C@@H](C)C(=O)[O-])ccc2c1.[Na+]", "note": "[(R) -Naproxen sodium salt]", "fraction of GFP-LC3-positive cells": 0.478}
{"smiles": "Cl.NC(CO)C(=O)NNCc1ccc(O)c(O)c1O", "note": "(stereo unspecified) [Benserazide hydrochloride]", "fraction of GFP-LC3-positive cells": 0.411}
{"smiles": "CC(C)(C)c1cc(O)c(C(C)(C)C)cc1O", "note": "[2,5-ditertbutylhydroquinone]", "fraction of GFP-LC3-positive cells": 0.696}
{"smiles": "COc1cc2nc(N(C)CCCNC(=O)C3CCCO3)nc(N)c2cc1OC.Cl", "note": "(stereo unspecified) [Alfuzosin hydrochloride]", "fraction of GFP-LC3-positive cells": 0.474}
